Results: PubChem BioAssay AID1085 (Emory University Molecular Libraries Screening Center, 2008)
The whole screen tested about 220,000 compounds, of which about 930 (0.42%) were called active. This is one part of a sample in which actives are shown more often than they occur. Cut-off read from the data, not from the text of the source: active = inhibition above about 50%; inactive = the rest.

These compounds were tested against Glycoprotein 42 (Epstein-Barr virus (strain AG876)) (UniProt Q1HVG2) (assay: Epstein-Barr virus gp42 inhibitors, primary screen, biochemical, uHTS, fluorescence polarization (AID 1085)). Details: Fluorescence polarization binding assay, mP read-out; hits give high values; tested at 21.74 µM.
Chain of Glycoprotein 42 (Epstein-Barr virus (strain AG876)) (Q1HVG2 whole entry, looked up): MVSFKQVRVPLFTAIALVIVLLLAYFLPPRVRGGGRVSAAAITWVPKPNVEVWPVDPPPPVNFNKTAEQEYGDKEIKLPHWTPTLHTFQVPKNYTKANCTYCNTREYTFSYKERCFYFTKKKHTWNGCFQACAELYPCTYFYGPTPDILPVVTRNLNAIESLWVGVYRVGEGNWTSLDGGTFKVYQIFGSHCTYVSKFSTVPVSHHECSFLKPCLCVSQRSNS

inhibition, inactive:
COc1ccc(/C=N/NC(=O)CNC(=O)c2ccc(S(=O)(=O)N3CCCC3)cc2)c(OC)c1 -7.62%
C=CCNc1cnn(-c2ccc(C)cc2)c(=O)c1Cl 15.2%
Clc1cccc(CN2COc3c(cc(Cl)c4cccnc34)C2)c1 1.66%
CC(=O)Nc1ccc(NC(=O)c2sc3nc4c(c(-c5ccc(C)cc5)c3c2N)CCC4)cc1 -13.2%
O=C(/C=C/Nc1ccc(S(=O)(=O)Nc2cnc3ccccc3n2)cc1)c1cccnc1 0.92%
CCOC(=O)Nc1ccccc1N1C(=O)c2ccccc2C1=O -16.9%
O=c1[nH]c2c(c(=O)n1Cc1ccccc1)CCC2 -9.97%
COc1ccc(-c2ccc(CNCCCN3CCOCC3)o2)cc1Cl -7.89%
CCc1nnc(NC(=O)Cc2cccs2)s1 15.8%
COc1ccc(-c2nc(CS(=O)CC(=O)NCc3cccnc3)c(C)o2)cc1OC (configuration not stated) -12.1%
O=C(NCCN1C(=O)S/C(=C\c2cccnc2)C1=O)c1ccc(S(=O)(=O)N2CCCC2)cc1 -22.6%
CCOC(=O)C1=C(c2ccccc2)N=C2SCC(=O)N2C1c1ccc(O)c(OC)c1 (configuration not stated) -7.62%
COC(=O)c1sccc1NN1C(=O)c2ccccc2C1=O -6.24%
CSc1ccccc1NC(=O)CN(C)CC(=O)Nc1cccc(Br)c1 -0.02%
CC1CN(S(=O)(=O)c2ccc(C(=O)Nc3sccc3C(N)=O)cc2)CC(C)O1 (configuration not stated) 6.08%
Cn1cc(CN2CCCC(CO)C2)c(-c2ccc(Oc3ccccc3)cc2)n1 (configuration not stated) -12.6%
CC(=O)NC(NC(=S)Nc1c(C)n(C)n(-c2ccccc2)c1=O)C(Cl)(Cl)Cl (configuration not stated) -9.48%
CC(=O)c1ccc(-c2ccc(Cn3c(C)nc4cc(N)c(C)nc43)cc2)cc1 2.98%
COc1ccc(/C(C)=N/NC(=O)CCC(=O)Nc2ccc(Cl)cc2Cl)c(OC)c1 -0.68%
COC(=O)c1sc(=S)n(-c2ccccc2)c1N -22.9%
COc1ccc(NC(=O)Cn2c(=O)n(Cc3ccco3)c(=O)c3ccccc32)cc1 -3.89%
NC1=NC(=O)C2(COC(c3ccccc3Cl)OC2)S1 (configuration not stated) -11.7%
CCO[C@H]1OC(C(=O)N2CCOCC2)=C[C@@H](c2ccc3c(c2)OCO3)[C@@H]1CCCO -9.61%
O=C(NCc1ccccn1)c1ccc2nc(-c3ccco3)c(-c3ccco3)nc2c1 33.5%
CC1CCCN(S(=O)(=O)c2ccc(N(C(=O)c3cnccn3)C(C(=O)NC3CCCCC3)c3cccs3)cc2)C1 (configuration not stated) -17.8%
C/C(CC(=O)N1CCN(C=O)CC1)=N\NC(=O)c1ccc(Br)cc1 8.36%
COc1ccc(NC(=O)COc2ccc(C(=O)OCC(=O)N(C)C3CCS(=O)(=O)C3)cc2OC)cc1 (configuration not stated) -11.6%
O=C(CCCCCN1C(=O)c2cccc3cccc(c23)C1=O)NCc1ccco1 -16.7%
CC(C)CCN1CCN(C/C=C/c2ccco2)CC1CCO (configuration not stated) 0.69%
CN1CCN(CCNC(=O)Nc2ccc([N+](=O)[O-])cc2)CC1 -6.33%
[O-][N+]12CCCCC1CCCC2CO (configuration not stated) -12%
C/C=C\C=C\C(=O)N1CC2(CC(c3cccc(NC(=O)/C(C)=C\C)c3)=NO2)C[C@H]1C(N)=O (some centres not stated) -17.9%
Cc1ccc(C(=O)NNc2ncnc3ccccc23)cc1 -1.4%
Cc1nc2ccccc2cc1C(=O)N/N=C/c1ccc([N+](=O)[O-])cc1 -3.69%
COC(=O)CCSc1cc([N+](=O)[O-])cc2c1c(C1OCCS1)nn2-c1ccccc1 (configuration not stated) 24.1%
CNc1nc2c(C)cccn2c(=O)c1C=Nc1ccc(OC)cc1 -10.2%
Cn1c(=O)c(=O)n(C)c2cc(S(=O)(=O)NCCN3CCN(c4ccccc4F)CC3)ccc21 -5.54%
CCOc1ccc(N2CC(C(=O)N/N=C/c3sccc3C)CC2=O)cc1 (configuration not stated) -24%
CCOCCCN(C(=O)Cn1nnc(-c2ccc(OC)c(OC)c2)n1)C(CC)C(=O)NC1CCCC1 (configuration not stated) 2.09%
CCNc1nc(N)nc(-c2cc(Cl)ccc2OC)n1 -10.6%
Cc1sc2nc(CC(N)=O)[nH]c(=O)c2c1-c1ccccc1 -7.12%
COc1cc(N2C(=O)CC3(CCCC3)CC2=O)cc(OC)c1OC -4.54%
Cc1c(-c2cccc(Cl)c2)nc2ccccc2c1C(=O)OCC(=O)N(C)C1CCS(=O)(=O)C1 (configuration not stated) 27.8%
COc1ccc(-c2nn(C)c(=O)c3ccccc23)cc1CNC(=O)C1CCCCC1 -11.8%
COc1cccc(N(CC(=O)NCCSc2ccccn2)S(C)(=O)=O)c1 -23.3%
Cc1c(NC(=S)NCc2ccc(F)cc2)cccc1[N+](=O)[O-] -0.91%
COc1ccccc1OCC(=O)OCn1c(SC)nnc(C)c1=O -6.57%
O=C(COC(=O)/C=C/c1ccc(S(=O)(=O)N2CCCCCC2)cc1)NCc1ccccc1Cl -7.1%
CC(C)(C)NC(=O)CSC(=Nc1ccccc1F)NC#N 4.3%
CC(=O)c1ccccc1NC(=O)CC1(CC(=O)O)CCCCC1 -14.7%
CCOC(=O)/C(C#N)=C/c1ccc(N2CCCCC2)cc1 -25.7%
Cn1cnc([N+](=O)[O-])c1Sc1ccccc1 -26%
CCCN1CC=C2C(C#N)=C(N)C(C#N)(C#N)C(c3cc(OC)ccc3OC)C2C1 (configuration not stated) 36.5%
CC(C)Oc1ccc(Oc2ccc(C(F)(F)F)cn2)cc1 6.36%
CCN(CC)S(=O)(=O)c1ccc(Cl)c(C(=O)NC(C)C(c2cccs2)N2CCCC2)c1 (configuration not stated) -7.74%
O=C(Cc1cccs1)Nc1nnc(C2CC2)s1 -0.17%
COc1ccc(N(CCC#N)S(=O)(=O)c2ccc(Cl)cc2)cc1 -7.41%
Cc1ccccc1N1C(=O)C(Oc2ccc(Cl)cc2)C1CNCC1CCCO1 (configuration not stated) -2.06%
CC(=O)Nc1cccc(Oc2cc(C#N)c(C#N)cc2N2CCOCC2)c1 -5.04%
O=c1cc(CO)oc(C(Nc2cccc([N+](=O)[O-])c2)c2ccccn2)c1O (configuration not stated) -4.92%
CCN(CC)P(=O)(Nc1ccc(SC(F)F)cc1)c1ccc(N(C)C)cc1NC(=O)c1ccco1 (configuration not stated) -14.5%
CCOC(=O)c1sc(NC(=O)CSc2nc(C)cc(C(F)(F)F)n2)c(C#N)c1C -17.3%
CCOC(=O)CC1C(=O)NCCN1c1nc2c(C)cccn2c(=O)c1/C=C1\SC(=S)N(C(C)CC)C1=O (configuration not stated) -14.8%
O=C(C1=C(O)C(=O)N(CCOCCO)C1c1ccccn1)c1cccs1 (configuration not stated) -10.3%
O=C(COc1ccc(-c2ccccc2)cc1)NN=C1CCCC1 -13.3%
Oc1[nH]c2ccc(Br)cc2c1N=Nc1nn[nH]n1 -11.8%
CC(C)CNC(=O)COC(=O)c1ccccc1OCC(=O)Nc1ccc(Br)cc1 -2.14%
CN(CCN1CCOCC1)Cc1nc(-c2ccc3c(c2)OCO3)no1 -2.97%
CCOC(=O)N1CC=C2C(C#N)=C(N)C(C#N)(C#N)[C@H](c3cccs3)[C@H]2C1 6.62%
CCn1c(COc2ccccc2)nnc1SCC(=O)NCc1ccco1 2.39%
CN1CCc2nc(SC(C(=O)O)c3ccccc3)c(C#N)c(-c3cccs3)c2C1 (configuration not stated) 6.93%
CCN(CC)c1ccc2cc(C(=O)O)c(=O)oc2c1 -20.2%
CCO[C@@H]1OC(C(=O)N2CCOCC2)=C[C@H](C)[C@H]1CCCO -7.59%
COC(=O)CCCC1=CC2=CC(=O)C(C)(OC(=O)c3cccs3)C(=O)C2=CN1CC1CC1 (configuration not stated) 0.53%
COc1ccccc1NC(=O)CCSc1nnc(-c2ccc(O)cc2)o1 16.2%
O=C(Nc1ccc(Cl)cc1)C1c2cccc[n+]2CC(=O)N1Cc1ccc2c(c1)OCO2 (configuration not stated) -27%
C/C(=N/NC(=O)CN1CCN(S(=O)(=O)c2ccc(Br)cc2)CC1)c1ccncc1 -10.4%

inhibition, active:
COC(=O)C[n+]1cccc2ccccc21 128%
CCO[C@H]1OC(C(=O)N2CCCCCCC2)=C[C@@H](c2ccc(C(F)(F)F)cc2)[C@@H]1CCCO 116%
COc1ccc(Cc2nnc(NC(=O)Cc3cccs3)s2)cc1 73.9%
Nc1ccc2nc3c(=O)[nH]c(=S)[nH]c3nc2c1 158%
O=C(Nc1nnc(Cc2ccccc2)s1)c1cnccn1 58.2%
COc1ccc(C2C=C(c3ccc(Br)cc3)Nc3nc(NS(C)(=O)=O)nn32)cc1 (configuration not stated) 80.6%
CC1=CC(=C(C#N)c2nc3ccccc3s2)C=C(C)N1c1ccc(F)cc1F 176%
O=C(N/N=C/c1ccc(Cl)cc1)c1nc2ccc([N+](=O)[O-])cc2c(=O)[nH]1 78.6%
Oc1c(Cl)cc(Cl)c(Cl)c1Cc1c(O)c(Cl)cc(Cl)c1Cl 59.7%
N#C/C(=C\C1=C(N2CCOCC2)C(=C\c2ccccc2)/CC1)C(=O)Nc1ccccc1F 154%
Cc1nn(C)cc1N1C(=O)c2cccc3c(N)ccc(c23)C1=O 149%
CN(C(=O)COC(=O)c1cc(-c2ccco2)nc2ccccc12)C1CCS(=O)(=O)C1 (configuration not stated) 95.4%
COCCOC(=O)c1sc(=S)n(CCOC)c1N 85.3%
Cc1ccc(-c2nc(SCC(=O)Nc3ccccc3OC(F)F)c3c(C)c(C(=O)O)sc3n2)cc1 92.6%
COc1cc(N2CCCC2)c(OC)cc1/C=C(/C#N)c1cccc(Br)c1 112%
